# The entries come from a sample that favours the strongest signals as a whole.
# Assays:
# Experiment in all cases: glycan array binding signal (z-score within array); higher = stronger binding
# Settings in all cases: glycan notation: IUPAC condensed, linker removed
# [1] = molecular target: Fuc(a1-2)Gal(b1-4)Fuc(a1-3)]GlcNAc(b1-2)Man(a1-3)[Fuc(a1-2)Gal(b1-4)[Fuc(a1-3)]GlcNAc(b1-2)Man(a1-6)]Man(b1-4)GlcNAc(b1-4)GlcNAc
# In short: (§1)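 From the Consortium for Functional Glycomics database, 3228 arrays were curated, keeping only those whose protein sequence was available. Binding is given as a within-array Z-score averaged across arrays sharing a protein sequence and across linkers. Negative Z-scores can be read as non-binding.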
# [2] = molecular target: Fuc(a1-2)Gal(b1-4)GlcNAc(b1-2)Man(a1-3)[Fuc(a1-2)Gal(b1-4)GlcNAc(b1-2)Man(a1-6)]Man(b1-4)GlcNAc(b1-4)GlcNAc
# In short: as §1
# [3] = molecular target: Fuc(a1-2)Gal(b1-4)GlcNAc(b1-3)Gal(b1-4)GlcNAc(b1-2)Man(a1-3)[Fuc(a1-2)Gal(b1-4)GlcNAc(b1-3)Gal(b1-4)GlcNAc(b1-2)Man(a1-6)]Man(b1-4)GlcNAc(b1-4)GlcNAc
# In short: as §1
# [4] = molecular target: Fuc(a1-2)Gal(b1-4)GlcNAc(b1-6)GalNAc
# In short: as §1
# [5] = molecular target: Fuc(a1-2)Gal(b1-4)GlcNAc6S
# In short: as §1
# [6] = molecular target: Fuc(a1-2)Gal(b1-4)[Fuc(a1-3)]GlcNAc(b1-3)GalNAc
# In short: as §1
# [7] = molecular target: Fuc(a1-2)[Gal(a1-3)]Gal(b1-3)GlcNAc(b1-2)Man(a1-3)[Fuc(a1-2)[Gal(a1-3)]Gal(b1-3)GlcNAc(b1-2)Man(a1-6)]Man(b1-4)GlcNAc(b1-4)GlcNAc
# In short: as §1
# [8] = molecular target: Fuc(a1-2)[Gal(a1-3)]Gal(b1-4)GlcNAc(b1-2)Man
# In short: as §1
# [9] = molecular target: Fuc(a1-2)[GalNAc(a1-3)]Gal(b1-3)GlcNAc(b1-6)GalNAc
# In short: as §1
# [10] = molecular target: Fuc(a1-2)[GalNAc(a1-3)]Gal(b1-4)GlcNAc(b1-2)Man(a1-3)[Fuc(a1-2)[GalNAc(a1-3)]Gal(b1-4)GlcNAc(b1-2)Man(a1-6)]Man(b1-4)GlcNAc(b1-4)GlcNAc
# In short: as §1
# [11] = molecular target: Fuc(a1-2)[GalNAc(a1-3)]Gal(b1-4)GlcNAc(b1-3)[Fuc(a1-2)[GalNAc(a1-3)]Gal(b1-4)GlcNAc(b1-6)]GalNAc
# In short: as §1
# [12] = molecular target: Fuc(a1-3)[Gal3S(b1-4)]Glc
# In short: as §1
# [13] = molecular target: Gal(a1-3)Gal
# In short: as §1
# [14] = molecular target: Gal(a1-3)Gal(b1-4)[Fuc(a1-3)]GlcNAc
# In short: as §1
# [15] = molecular target: Gal(b1-3)[Fuc(a1-4)]GlcNAc
# In short: as §1
# [16] = molecular target: Gal(b1-4)GalNAc(b1-3)[Fuc(a1-2)]Gal(b1-4)GlcNAc
# In short: as §1
# [17] = molecular target: Gal(b1-4)GlcNAc(b1-2)Man(a1-3)Man(b1-4)GlcNAc(b1-4)GlcNAc
# In short: as §1
# [18] = molecular target: Gal(b1-4)GlcNAc(b1-2)[Gal(b1-4)GlcNAc(b1-4)]Man(a1-3)[GlcNAc(b1-4)][Gal(b1-4)GlcNAc(b1-2)[Gal(b1-4)GlcNAc(b1-6)]Man(a1-6)]Man(b1-4)GlcNAc(b1-4)GlcNAc
# In short: as §1
# [19] = molecular target: Gal(b1-4)GlcNAc(b1-3)Gal(b1-3)GlcNAc
# In short: as §1
# [20] = molecular target: Gal(b1-4)GlcNAc(b1-3)Gal(b1-4)GlcNAc(b1-3)Gal(b1-4)GlcNAc
# In short: as §1
# [21] = molecular target: Gal(b1-4)GlcNAc(b1-3)Gal(b1-4)GlcNAc(b1-3)Gal(b1-4)GlcNAc(b1-3)Gal(b1-4)GlcNAc(b1-2)Man(a1-3)[Gal(b1-4)GlcNAc(b1-3)Gal(b1-4)GlcNAc(b1-3)Gal(b1-4)GlcNAc(b1-3)Gal(b1-4)GlcNAc(b1-2)Man(a1-6)]Man(b1-4)GlcNAc(b1-4)[Fuc(a1-6)]GlcNAc
# In short: as §1
# [22] = molecular target: GalNAc(b1-4)GlcNAc(b1-2)Man
# In short: as §1
# [23] = molecular target: GalNAc3S(b1-4)GlcNAc3S
# In short: as §1
# [24] = molecular target: GlcNAc(b1-2)[GlcNAc(b1-6)]Man(a1-6)[GlcNAc(b1-2)Man(a1-3)]Man(b1-4)GlcNAc(b1-4)GlcNAc
# In short: as §1
# [25] = molecular target: GlcNAc(b1-3)Gal(b1-4)Glc
# In short: as §1
# [26] = molecular target: GlcNAc(b1-3)Gal(b1-4)GlcNAc
# In short: as §1
# [27] = molecular target: GlcNAc(b1-3)Gal(b1-4)GlcNAc(b1-2)[GlcNAc(b1-3)Gal(b1-4)GlcNAc(b1-6)]Man(a1-6)[GlcNAc(b1-3)Gal(b1-4)GlcNAc(b1-2)Man(a1-3)]Man(b1-4)GlcNAc(b1-4)GlcNAc
# In short: as §1
# [28] = molecular target: GlcNAc(b1-3)GalNAc
# In short: as §1
# [29] = molecular target: GlcNAc(b1-3)[GlcNAc(b1-4)][GlcNAc(b1-6)]GlcNAc
# In short: as §1
# [30] = molecular target: Man(a1-3)[Man(a1-6)]Man(a1-6)[Man(a1-2)Man(a1-3)]Man(b1-4)GlcNAc(b1-4)GlcNAc
# In short: as §1
binder,measurement,setting,value
"CcfD (Bacteroides vulgatus), A6KYX8 (protein) MKYKNYFKSIIYLALGAFTLGSCEDFLDRQEDEKLTFDKIWESRNTTQQYWLNAMSFLPNENGSLQGDTEPYLGASDECTIAYDRQYRWINFGTWNPSQVPYYKMDHYYKGIRECNIFLQNVYKCSDPLVTKDQLDEWYWQTRFARAYYYFLMMRDYGPVFLLGDDLLDFTASTEELYRPRNTWDQCVNYVVSEMTQCAESGVVLQQSDLPAAKWGLATVGTCHAVISRLLLYSARPLFNGNKLYSTVKNPDAPDFPELSGVKLFPELDNTKWQKAAEAAKKLIDNPCYELYRAGNDNPYEDYYGVTHETWNKELIWTDRYNGLFSWGVGTVPTGVAGTAYGAVGPTQALVDAYAMNTGWYPITGYEADGTPIVEPLSGYELASELEKSSWIYPSGGWSNKADFEIEAPNMYKDREPRFYVTVFFGGNQWLHGNSATSISFAKGGNGNKSHDYPKSGYLCNRFYDHKLNSSEGQWGNITFPVFRLGEIYLNFIEAVLECKKNGVALDPSYEALAMEKWADLRKRAGLDPITSIYGQVSTEELIQLCRKERQIELAFERHRYFDTRTWMIATQTDNGKMYGMNTSCPLDAGMKGTETPDGFWERTAFETRVFQNKHYLYPFSQRELDRNKLLTQNYGW",glycan array binding signal (z-score),[1],2
same,glycan array binding signal (z-score),[2],4.7
same,glycan array binding signal (z-score),[3],4.15
same,glycan array binding signal (z-score),[4],0.552
same,glycan array binding signal (z-score),[5],1.84
same,glycan array binding signal (z-score),[6],0.374
same,glycan array binding signal (z-score),[7],3.23
same,glycan array binding signal (z-score),[8],-0.282
same,glycan array binding signal (z-score),[9],-0.82
same,glycan array binding signal (z-score),[10],4.4
same,glycan array binding signal (z-score),[11],0.323
same,glycan array binding signal (z-score),[12],-0.429
same,glycan array binding signal (z-score),[13],0.343
same,glycan array binding signal (z-score),[14],0.14
same,glycan array binding signal (z-score),[15],-0.269
same,glycan array binding signal (z-score),[16],-0.749
same,glycan array binding signal (z-score),[17],3
same,glycan array binding signal (z-score),[18],-0.683
same,glycan array binding signal (z-score),[19],-0.932
same,glycan array binding signal (z-score),[20],-1.02
same,glycan array binding signal (z-score),[21],0.003
same,glycan array binding signal (z-score),[22],-0.896
same,glycan array binding signal (z-score),[23],-0.21
same,glycan array binding signal (z-score),[24],-0.663
same,glycan array binding signal (z-score),[25],-0.881
same,glycan array binding signal (z-score),[26],-1.04
same,glycan array binding signal (z-score),[27],3.38
same,glycan array binding signal (z-score),[28],-0.332
same,glycan array binding signal (z-score),[29],2.41
same,glycan array binding signal (z-score),[30],-0.673

# Reference: the supplement of paper PMC8728848
